Consider 22 molecules from PubChem BioAssay (Tox21).

Assay [1] in a line: qHTS assay for small molecules that induce genotoxicity in human embryonic kidney cells expressing luciferase-tagged ATAD5 (AID 651632). Note: nearly all actives have a fitted effect of over 15% in size. Note: potency is the fitted concentration of half-maximal effect. The procedure, abridged:
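Reporter cells (HEK293T) express luciferase-tagged ATAD5, a protein that accumulates after DNA damage. Treat 16 hr at 37C/5% CO2, add Amplite, wait 30 min at RT, and read luminescence.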
(Quantitative high-throughput screening tests each substance at several concentrations.)

A short description of assay [2]: qHTS assay for small molecule agonists of the p53 signaling pathway - cell viability (AID 651633; calls by dose curve; note: nearly all actives have a fitted effect of over 30% in size; note: potency is the fitted concentration of half-maximal effect). The essentials: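 p53RE-bla cells were treated with compound for 16 hours at 37 C. Cytotoxicity was then measured as CellTiter-Glo luminescence after 30 min at room temperature.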
A short description of assay [3]: qHTS assay for small molecules that induce genotoxicity in human embryonic kidney cells expressing luciferase-tagged ATAD5 - cell viability (AID 651634; calls by dose curve; note: nearly all actives have a fitted effect of over 25% in size; note: potency is the fitted concentration of half-maximal effect). The procedure, abridged: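 Seeding of 2,000 HEK293T ATAD5-luciferase cells per well preceded pin-tool compound transfer. Plates sat 15.5 hr at 37C under 5% CO2, then fluorescence was read after 30 min with CellTiter-Fluor.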

Assay [4] can be described thus: qHTS assay for small molecule disruptors of the mitochondrial membrane potential - cell viability (AID 720634; calls by dose curve; note: nearly all actives have a fitted effect of over 20% in size; note: potency is the fitted concentration of half-maximal effect). The essentials:
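Measuring cytotoxicity alongside mitochondrial potential, the screen quantified ATP by luminescence in HepG2 cells after 1 hr compound incubation and a 30 min room-temperature CellTiter-Glo step.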

Assay [5] is described as follows: qHTS assay for small molecule disruptors of the mitochondrial membrane potential (AID 720635). Note: potency is the fitted concentration of half-maximal effect. The essentials: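 HepG2 cells exposed to compound 1 hr at 37C, then Mito-MPS dye 30 min. Ratio read of aggregate (540/590 nm) versus monomer (490/535 nm) fluorescence.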
A short description of assay [6]: qHTS assay to test for compound auto fluorescence at 590 nm (red) in HepG2 cells (AID 720674). The essentials: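 HepG2 cells, 2,000 per well in MEM with 10% FBS, attached overnight at 37 C, then got 23 nL compound or DMSO. After 1 hr at 37 C, 5% CO2, red fluorescence was read at 540/590 nm against Rose Bengal sodium as reference.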
A short description of assay [7]: qHTS assay to test for compound auto fluorescence at 535 nm (green) in HepG2 cells (AID 720675).
A short description of assay [8]: qHTS assay to test for compound auto fluorescence at 460 nm (blue) in HEK293 cells (AID 720678). Note: potency is the fitted concentration of half-maximal effect. The procedure, abridged: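 HEK293, 2,000 cells/well, 10% dialyzed FBS; attach 4-5 hr 37C; pin compound or DMSO; o/n 37C/5% CO2; fluorescence 405/460 nm; triamterene-equivalent units.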
A short description of assay [9]: qHTS assay for small molecule agonists of the p53 signaling pathway (AID 651631; calls by dose curve; note: nearly all actives have a fitted effect of over 15% in size; note: potency is the fitted concentration of half-maximal effect). The essentials:
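Beta-lactamase reporter activity under p53 response elements was quantified in HCT-116 cells by FRET fluorescence, following 16 h incubation with test compounds at 37 °C and 2 h substrate development at room temperature.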

Assay [10] can be described thus: qHTS assay to test for compound auto fluorescence at 590 nm (red) in HEK293 cells (AID 720679). The essentials: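 Intensity at 540nm excitation and 590nm emission is reported as Rose Bengal sodium-equivalent autofluorescence. Measurements followed overnight exposure (37C, 5% CO2) of HEK293 cells, 2,000 per well, to 23 nL compound.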

Molecules are shown by their SMILES. Where “and” joins values, the source holds several entries; their conditions need not be identical. Identical values can stand only once. Records with an inconclusive call do not appear. A structure can be active in one record and inactive in another. Calls of active or inactive are those of the source. Unless noted, calls come from the whole dose curve; as a rule, active = well fitted curve in the direction sought with a large enough effect in the repeat runs; inconclusive = weak or mixed curves; inactive = no such curve, though single readings can be large; an effect the other way counts as inactive or inconclusive.
% is set by controls: 0 for no effect and ±100 for the full control effect; tags give direction and shape of the fitted curve or compound fluorescence and quenching.

Take `CCc1cccc(CC)c1NC(=O)CN(CC(=O)O)CC(=O)O`: the Potency result in [1], in assay [2], in [3], in assay [4] and in assay [5] was “inactive” each time. Besides, the fluorescence, relative to Rose Bengal in [6] is 0.215% [at 18.6 µM] (inactive). The fluorescence, % of fluorescein control in assay [7] is -0.0501% [at 18.6 µM] (inactive). The fluorescence, % of triamterene in [8] was -0.194% [at 18.6 µM] (inactive).
For `O=C1C(c2[nH]c3ccc(S(=O)(=O)O)cc3c2O)=Nc2ccc(S(=O)(=O)O)cc21`, the Potency result in assay [9], in assay [2], in assay [3], in assay [4], in assay [5] and in assay [6] was “inactive” throughout. Also, the Potency entry in [7], in assay [8] and in assay [10] was “inactive” throughout.
As for `C=CC(=O)Nc1cc2c(Nc3ccc(F)c(Cl)c3)ncnc2cc1OCCCN1CCOCC1`, the Potency is 11.9 µM (active) in [9], 29.8 µM (active) in assay [2] and 10.6 µM (active) in assay [3]. For the same molecule, the Potency entry in [4], in assay [6], in assay [8] and in [10] was “inactive” in each case.
Take `CC1(C)[C@@H](O)CC[C@]2(C)[C@H]3C(=O)C=C4[C@@H]5C[C@@](C)(C(=O)O)CC[C@]5(C)CC[C@@]4(C)[C@]3(C)CC[C@@H]12`: the Potency result in [1], in assay [3], in assay [4], in assay [6], in assay [7] and in [8] was “inactive” in each case. The Potency entry in assay [10] is “inactive”. Moreover, the Potency is 23.7 µM (active) and inactive in [2]; 23.7 µM (active) and 67.8 µM (active) in assay [5].
As for `CCn1c2ccccc2c2cc([N+](=O)[O-])ccc21`, the Potency result in [1], in assay [2], in assay [3], in [6], in assay [7] and in assay [8] was “inactive” in each case. For the same molecule, the Potency entry in assay [10] was “inactive”. Also, the Potency in assay [4] and in [5] was 30.6 µM (active) in each case.
With `C[C@@H](O)[C@H](N)C(=O)O`, the Potency result in assay [9], in assay [1], in [3], in assay [5], in assay [6] and in assay [7] was “inactive” each time. In addition, the Potency entry in assay [8] and in assay [10] was “inactive” throughout.
Turning to `CCCC(=O)OC(C)(C)Cc1ccccc1`, the Potency result in assay [9], in assay [2], in assay [3], in assay [4], in assay [6] and in assay [7] was “inactive” each time. The Potency result in assay [8] and in [10] was “inactive” throughout.
`C#CC1(O)CC[C@H]2[C@@H]3CCC4=CCCC[C@@H]4[C@H]3CC[C@@]21C` (stereo partly specified): the Potency entry in assay [1], in assay [3], in [4], in [6], in [7] and in assay [8] was “inactive” in each case. Further, the Potency entry in [10] is “inactive”. For the same molecule, the Potency entry in assay [2] is “inactive and 68.6 µM (active)”; in assay [5] it was 9.02 µM (active) and 17.2 µM (active).
As for `O=C(/C=C/c1ccc(O)c(O)c1)O[C@@H](C(=O)O)[C@@H](OC(=O)/C=C/c1ccc(O)c(O)c1)C(=O)O`, the Potency entry in [9], in assay [1], in assay [3], in assay [5], in assay [6] and in [8] was “inactive” in each case. In addition, in assay [10], the Potency entry is “inactive”.
For the molecule `Cc1cc(-n2nc3ccc(Cl)cc3n2)c(O)c(C(C)(C)C)c1`, the Potency result in [1], in assay [2], in assay [3], in [4], in assay [5] and in assay [6] was “inactive” in each case. Moreover, the Potency result in [7], in assay [8] and in [10] was “inactive” each time.
For the molecule `Cc1cc(=O)oc2cc(O)cc(O)c12`, the Potency result in [1], in [2], in [3], in [4], in assay [6] and in assay [7] was “inactive” throughout. For the same molecule, the Potency entry in [10] was “inactive”. The Potency was 61.3 µM (active) in assay [5] and 39.8 µM [fluorescent] (active) in [8].
As for `Oc1c(I)cc(Cl)c2cccnc12`, the Potency in assay [9] was 29.8 µM (active); in assay [5], 48.5 µM (active). Further, the Potency entry in assay [1], in assay [7] and in assay [8] was “inactive” in each case.
Take `OC/C=C/CO`: the Potency result in [9], in assay [1], in assay [3], in assay [6], in assay [7] and in assay [8] was “inactive” throughout.
For `CCCCCc1ccc(Cl)cc1`, the Potency entry in assay [9], in [1], in [3], in [5], in assay [6] and in assay [7] was “inactive” throughout. In addition, the Potency entry in assay [8] was “inactive”.
On to `O=C(O)CN(CCN(CC(=O)O)CC(=O)O)CC(=O)O`, for which the Potency result in assay [9], in assay [3], in assay [6], in [7], in assay [8] and in assay [10] was “inactive” throughout.
For `Cc1c(C)c2c(c(C)c1O)CC[C@@](C)(CCC[C@H](C)CCC[C@H](C)CCCC(C)C)O2`, the Potency entry in [1], in assay [2], in assay [3], in [4], in assay [5] and in assay [6] was “inactive” in each case. The Potency entry in assay [7] and in [8] was “inactive” throughout.
`C#C[C@]1(OC(C)=O)CC[C@H]2[C@@H]3CCC4=C[C@@H](OC(C)=O)CC[C@@H]4[C@H]3CC[C@@]21C`: the Potency result in [1], in assay [3], in [4], in assay [6], in assay [7] and in [8] was “inactive” in each case. In [10], the Potency result was “inactive”. In addition, the Potency was 29.8 µM (active) and inactive in assay [2]; 13.3 µM (active) in [5].
As for `COc1ccc(-c2coc3cc(O)ccc3c2=O)cc1`, the Potency was 1.72 µM (active) in assay [1] and 10.9 µM (active) in [5]. Further, the Potency result in assay [2], in [3], in assay [4], in [6], in assay [7] and in assay [8] was “inactive” throughout. Moreover, the Potency result in [10] was “inactive”.
On to `Sc1nc2ccccc2s1`, for which the Potency entry in assay [9], in [2], in assay [3], in assay [4], in assay [6] and in assay [7] was “inactive” throughout. In addition, the Potency result in assay [8] and in assay [10] was “inactive” throughout.
As for `CCCCCCCCCCCCCC[N+](C)(C)Cc1ccccc1`, the Potency entry in [1], in [6], in [7], in assay [8] and in assay [10] was “inactive” throughout. For the same molecule, the Potency in assay [2] is 23.7 µM (active) and 69.6 µM (active); in assay [3] it was 69.6 µM (active); in assay [4], 62.1 µM (active); in assay [5], 11.9 µM (active) and 27.7 µM (active).
For `CC[N+](CC)(CC)CCOC(=O)C(C1CCCC1)C1CCCC1`, the Potency entry in assay [1], in assay [2], in assay [3], in assay [4], in [5] and in assay [6] was “inactive” in each case. In addition, the Potency result in [7], in assay [8] and in assay [10] was “inactive” in each case.
In the case of `CC(C)NC[C@@H](O)COc1ccc(CC(N)=O)cc1`, the Potency entry in [1], in [2], in [3], in assay [4], in [5] and in assay [6] was “inactive” in each case. Also, the Potency result in assay [7] and in assay [8] was “inactive” each time.
